# Measurements as given in PubChem BioAssay (NCI).
# The panel holds about 83,000 compounds, 20% with a hit somewhere; the sample as a whole holds those more often.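 48-hour exposure, single concentration, 96-well plates; percent growth endpoint where 0 means no net growth. Active: below 10.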 Unmarked numbers belong to inactive results. Active and inactive are the calls of the source.
# How the values were obtained:
# Test in all cases: NCI-60 one-dose screen, 48 h (100 = growth as untreated, 0 = no growth, -100 = all killed)
# Conditions in all cases: 10 µM unless noted
# SR leukemia = tested on: SR leukemia
# RPMI-8226 leukemia = tested on: RPMI-8226 leukemia
# OVCAR-8 ovarian = tested on: OVCAR-8 ovarian
# OVCAR-5 ovarian = tested on: OVCAR-5 ovarian
# OVCAR-4 ovarian = tested on: OVCAR-4 ovarian
# SK-OV-3 ovarian = tested on: SK-OV-3 ovarian
# IGROV1 ovarian = tested on: IGROV1 ovarian
# OVCAR-3 ovarian = tested on: OVCAR-3 ovarian
# HS 578T breast = tested on: HS 578T breast
# NCI/ADR-RES ovarian = tested on: NCI/ADR-RES ovarian
SMILES,growth (SR leukemia),growth (RPMI-8226 leukemia),growth (OVCAR-8 ovarian),growth (OVCAR-5 ovarian),growth (OVCAR-4 ovarian),growth (SK-OV-3 ovarian),growth (IGROV1 ovarian),growth (OVCAR-3 ovarian),growth (HS 578T breast),growth (NCI/ADR-RES ovarian)
O=C(Cn1c(=O)sc2nc3ccccc3nc21)Nc1ncc(Cc2cccc(Cl)c2Cl)s1,101%,97.5%,97%,101%,102%,95.1%,81.3%,111%,90.2%,89.6%
O=C(NNC(=O)c1ccc(-n2cc(-c3ccccc3)nn2)cc1)Nc1ccccc1,110%,102%,95.9%,120%,104%,85.2%,103%,114%,92.2%,107%
CCCCNc1ccc(C#N)c(OCCN(CC)CC)c1,93.8%,93.3%,100%,97.4%,105%,102%,105%,–,123%,98.4%
O=C(Cn1cc(CN2CCCCCC2)nn1)Nc1ccc2c(ccn2Cc2ccccc2)c1,36.8%,64.3%,98.4%,105%,87%,82.7%,94%,95.7%,88.5%,102%
CC1=C(C(=O)OC(C)C)C(c2ccc3c(c2)OCO3)NC(=S)N1 (stereo not drawn),103%,87.7%,102%,105%,98.4%,105%,99.9%,121%,97.3%,101%
O=C(O)CCCN1C(=O)/C(=C/C(Cl)=C/c2ccccc2)SC1=S,13%,-13.1% (active),19.1%,59%,46.8%,110%,7.37% (active),13.6%,31.6%,3.81% (active)
CO[C@H]1/C=C(/C)CCC[C@H](C)[C@H](O)[C@@H](C)C(=O)C(C)(C)[C@@H](O)CC(=O)O[C@@H]1/C(C)=C/c1csc(C)n1,19.6%,14.2%,26.7%,34.6%,63.7%,5.27% (active),12.8%,-49.9% (active),-21.3% (active),-36.7% (active)
CN(C)CCCC1(c2ccc(F)cc2)OCc2cc(-c3cncc4ccccc34)ccc21 (stereo not drawn),-3.26% (active),35.3%,62.7%,70.5%,43.9%,59.6%,22.1%,47%,27.5%,67%
CN(C)CCNC(=O)c1cccc(-c2cnc3ccc(-c4ccc5c(c4)OCO5)nn23)c1,-2.23% (active),75.8%,88.6%,89.3%,67.2%,61.1%,30.6%,76.9%,80.1%,85.8%
CCCCCCNC(=O)Oc1ccc(/C(=C(/C)Cc2ccc(OC)cc2)c2ccc(OCCCN(C)C)cc2)cc1,-53.3% (active),-20.4% (active),13.3%,85.3%,60.7%,88.4%,41.6%,–,52.9%,67.5%
COc1cnc2c(c1)C(=O)c1c-2n(CCCNCCO)c(=O)c2ccncc12,-4.25% (active),-4.03% (active),-6.28% (active),-0.667% (active),-4.81% (active),6.1% (active),15.6%,8.44% (active),23.5%,58.8%
CCOC(=O)c1cnc2ccccc2c1Cl,109%,114%,99.6%,98.3%,84.7%,101%,122%,–,92.9%,105%
COc1ccc(/C=C2\COc3ccc(O)cc3C2=O)c(OC)c1OC,16.5%,8.76% (active),67%,95.8%,79.3%,112%,91.3%,–,78%,–
CC(C)(C)n1cc(-c2ccnc(NCCNS(=O)(=O)c3cccc4ccccc34)c2)c(-c2cccc(F)c2)n1,-20.7% (active),-31.8% (active),7.39% (active),-15% (active),-0.264% (active),6.65% (active),4.03% (active),-68.6% (active),-35.7% (active),-9.97% (active)
C=C1C(=O)O[C@H]2[C@H]1CC/C(COC(=O)CCSCCC(=O)OC/C1=C/CC[C@@]3(C)O[C@H]3[C@H]3OC(=O)C(=C)[C@@H]3CC1)=C\CC[C@@]1(C)O[C@@H]21,-15.8% (active),-27% (active),9.02% (active),-6.34% (active),41.7%,93.6%,-17.3% (active),-68.8% (active),19.4%,53.4%
CCCCCCC1(C)NCCO1 (stereo not drawn),94.5%,101%,96.6%,110%,96%,100%,79.8%,114%,126%,108%
COc1ccc(N2CCC(=O)NC2=S)cc1,116%,105%,106%,102%,106%,103%,108%,–,98.7%,98%
Cn1c(O)c(C=NCCN=Cc2c(O)n(C)c(=O)n(C)c2=O)c(=O)n(C)c1=O,-21.9% (active),80.6%,103%,83.7%,112%,107%,106%,102%,112%,104%
COc1ccc(C(=S)N2CCN(c3ccccc3Cl)CC2)cc1OC,39.9%,117%,105%,95.2%,99.9%,120%,105%,104%,99.4%,108%
COc1ccc2c(c1)[n+]([O-])c(C(=O)/C=C/C=C(\Cl)c1cc(OC)c(OC)c(OC)c1)c(C)[n+]2[O-],89.5%,109%,43.7%,104%,108%,38%,64.6%,93%,68%,91%
C=C1C(=O)O[C@H]2[C@H]1CC/C(COC(=O)CSCCSCC(=O)OC/C1=C/CC[C@@]3(C)O[C@H]3[C@H]3OC(=O)C(=C)[C@@H]3CC1)=C\CC[C@@]1(C)O[C@@H]21,-22.6% (active),-29.7% (active),4.46% (active),21.8%,40.4%,89.3%,-9.6% (active),–,32.6%,59.5%
O=C1c2cccnc2C(=O)c2c1c(C(=O)NCCCN1CCCCC1)c1ccccn21,-15.3% (active),-10.9% (active),-13.3% (active),-0.385% (active),-88% (active),-15.7% (active),-43.4% (active),-34.8% (active),36.3%,-15.5% (active)
C=C(C)[C@@H]1CC[C@]2(C(=O)OC)CC[C@]3(C)[C@H](CC[C@@H]4[C@@]5(C)C/C(=C/NC(N)=S)C(=O)C(C)(C)[C@@H]5CC[C@]43C)[C@@H]12,81.6%,69.6%,97.5%,118%,84.2%,97.7%,70.6%,–,91.7%,104%
CN1CCN(c2ccc(C(=O)Nc3cccc(C#Cc4cccc5[nH]nc(N)c45)c3)cc2C(F)(F)F)CC1,-17.7% (active),-13.7% (active),-14.5% (active),-43.1% (active),-0.309% (active),-42.6% (active),-56.5% (active),–,-26% (active),-24.7% (active)
CN(C)c1ccc(Nc2cc(-c3cccc(OC(F)(F)F)c3)nc3ccc(N4CCCC4)cc23)cc1,-14.6% (active),-33% (active),-26.6% (active),100%,-73.8% (active),98.6%,-17.9% (active),–,-1.71% (active),-30.2% (active)
CCOC(=O)c1ccc2[nH]c(O)c(C(=Nc3ccc(N(C)C(=O)CN4CCN(C)CC4)cc3)c3ccccc3)c2c1,-20.7% (active),-28.2% (active),-11.9% (active),-14% (active),-71.1% (active),-20.3% (active),-33.6% (active),–,-5.29% (active),53.1%
O=C(/C=C/c1ccccc1)c1cccc(OCCCOc2cccc(C(=O)/C=C/c3ccccc3)c2)c1,5.29% (active),-25.7% (active),73.8%,111%,92.5%,109%,85.1%,78.8%,113%,96.4%
COc1ccc(NC(=O)c2sc3nc(C)c(C(=O)/C=C/c4cccc(OC)c4)cc3c2N)cc1,5.9% (active),-22.9% (active),11.6%,59.6%,69.1%,91.8%,11%,–,36.8%,19.5%
